Test systems include HCT-15 colon; HT29 colon; SNB-75 CNS; SNB-19 CNS; U251 CNS; PC-3 prostate; SK-MEL-5 melanoma; UACC-62 melanoma; LOX IMVI melanoma; SK-MEL-28 melanoma.
Holding throughout (test): NCI-60 one-dose screen, 48 h (100 = growth as untreated, 0 = no growth, -100 = all killed)
Common to all, as to conditions: 10 µM unless noted

The panel holds about 83,000 compounds, 20% with a hit somewhere; the sample as a whole holds those more often.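 Results are percent growth after 48 hours of single-concentration exposure. 100 means growth as in untreated cells, lower positive values show inhibition; negative values down to -100 show cell death.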 A number with no mark means an inactive call. Active and inactive are the calls of the source. The calls were made as follows: active = growth percent below 10; inactive = the rest.

`C=C1C(=O)O[C@H]2[C@H]1CC/C(COC(=O)NCc1ccc(Cn3c(=O)sn(-c4ccc(I)cc4)c3=O)cc1)=C\CC[C@@]1(C)O[C@@H]21`: the growth with HCT-15 colon was 57%; in the assay on HT29 colon it was 34.1%; in the assay with SNB-75 CNS, 81.6%; in the assay on SNB-19 CNS, 107%; with U251 CNS, 83.6%; in the assay with PC-3 prostate it was 77.5%. The growth with SK-MEL-5 melanoma was 98.3%; with UACC-62 melanoma it was 81.2%; in the assay with LOX IMVI melanoma, 69.4%; in the assay with SK-MEL-28 melanoma, 93.9%.

For `COc1cc(Cc2cc(-c3ccccc3)nn(Cc3ccccc3)c2=O)cc(OC)c1OC`, the growth in the assay on HCT-15 colon is 29.1%; in the assay with HT29 colon it was 32.2%; with SNB-75 CNS it was 61%; in the assay on SNB-19 CNS, 51.7%; with U251 CNS, 32.9%; in the assay with PC-3 prostate, 22.7%. The growth with SK-MEL-5 melanoma is 40.2%; in the assay with UACC-62 melanoma, 37.7%; in the assay on LOX IMVI melanoma, 43.7%; in the assay with SK-MEL-28 melanoma, 56.2%.

`Cc1cccc(N2C(=O)/C(=C/C(Cl)=C/c3ccc([N+](=O)[O-])cc3)SC2=S)c1C`: the growth in the assay with HCT-15 colon was -20.3% (active); with HT29 colon, -7.89% (active); in the assay with SNB-75 CNS it was -19.1% (active); with SNB-19 CNS, 26.3%; in the assay on U251 CNS, 4.72% (active); in the assay with PC-3 prostate it was 8.37% (active). For the same molecule, the growth in the assay with SK-MEL-5 melanoma is -33.4% (active); with UACC-62 melanoma, 0.485% (active); in the assay on LOX IMVI melanoma, -70.4% (active); in the assay with SK-MEL-28 melanoma, 24.2%.

Turning to `CCOC(=O)c1nnn(Cc2cc(=O)oc3ccc(O)cc23)c1C`, the growth with HCT-15 colon was 103%; in the assay with HT29 colon, 103%; in the assay with SNB-75 CNS, 93.4%; in the assay on SNB-19 CNS, 96%; in the assay on U251 CNS it was 105%; in the assay with PC-3 prostate, 95.2%. The growth in the assay with SK-MEL-5 melanoma was 104%; with UACC-62 melanoma, 95.9%; in the assay on LOX IMVI melanoma, 99.9%; in the assay on SK-MEL-28 melanoma, 107%.

Consider `Fc1cc2[nH]ncc2c2c3c(c(-c4cn[nH]c4C(F)(F)F)nc12)CCCC3`, for which the growth in the assay with HCT-15 colon is 4.79% (active); with HT29 colon it was 6.14% (active); with SNB-75 CNS, -26.5% (active); in the assay with SNB-19 CNS it was 8.83% (active); with U251 CNS, -0.282% (active); in the assay with PC-3 prostate it was 34.6%. In addition, the growth is -66.3% (active) in the assay with SK-MEL-5 melanoma, -4.44% (active) with UACC-62 melanoma, -50.6% (active) in the assay on LOX IMVI melanoma and 0.426% (active) in the assay with SK-MEL-28 melanoma.

Consider `O=S(=O)(Nc1cc(F)cc(F)c1)c1ccc(-c2cnc(C3CC3)o2)cc1`, for which the growth in the assay on HCT-15 colon is 20%; with HT29 colon, 4.44% (active); in the assay on SNB-75 CNS, -3.36% (active); with SNB-19 CNS, 30%; in the assay with U251 CNS, 33%; in the assay with PC-3 prostate, 48.1%. The growth is 29.4% in the assay on SK-MEL-5 melanoma, 33.7% in the assay on UACC-62 melanoma, 36.3% with LOX IMVI melanoma and 60.8% with SK-MEL-28 melanoma.

On to `COC(=O)c1c2c(c[n+]([O-])c1C)C(=O)C=C(NCc1ccccc1)C2=O`, for which the growth with HCT-15 colon was -58.8% (active); with HT29 colon, 0.45% (active); in the assay with SNB-75 CNS, -97.3% (active); in the assay with SNB-19 CNS it was -99.4% (active); with U251 CNS it was -93.1% (active); in the assay with PC-3 prostate, -10.8% (active). Also, the growth in the assay on SK-MEL-5 melanoma was -100% (active); in the assay on UACC-62 melanoma, -81.3% (active); in the assay with LOX IMVI melanoma it was -74.6% (active); with SK-MEL-28 melanoma, -71.4% (active).

On to `O=C(/C=C/c1cn(-c2ccccc2)nc1-c1ccccc1)CCC(=O)NO`, for which the growth was 110% in the assay on HCT-15 colon; 104% in the assay with HT29 colon; 95.6% with SNB-75 CNS; 112% in the assay with SNB-19 CNS; 106% in the assay with U251 CNS; 108% in the assay with PC-3 prostate. The growth in the assay on SK-MEL-5 melanoma was 105%; with UACC-62 melanoma it was 103%; with LOX IMVI melanoma, 99.4%; in the assay with SK-MEL-28 melanoma, 130%.

On to `Fc1ccc2[nH]cc(-c3nc(-c4c[nH]c5c(Cl)nccc45)cs3)c2c1`, for which the growth in the assay with HCT-15 colon is -39.6% (active); with HT29 colon it was 17.5%; in the assay on SNB-75 CNS, 49.9%; in the assay with SNB-19 CNS, 59.9%; in the assay on U251 CNS, 13.8%; in the assay with PC-3 prostate, 31.5%. Also, the growth in the assay with SK-MEL-5 melanoma is 60.4%; in the assay with UACC-62 melanoma it was 24%; in the assay with LOX IMVI melanoma, 16.2%; in the assay on SK-MEL-28 melanoma, 43.9%.

For `CNC(=O)NCC1OC(n2cnc3c(NC(=O)Nc4ccccc4)ncnc32)C2OC(=O)CC12` (stereo not given), the growth in the assay with HCT-15 colon is 92.2%; in the assay on HT29 colon, 110%; in the assay on SNB-75 CNS it was 96.7%; with SNB-19 CNS, 103%; in the assay with U251 CNS it was 96.2%; with PC-3 prostate, 99.8%. Also, the growth is 110% in the assay with SK-MEL-5 melanoma, 99.2% in the assay on UACC-62 melanoma, 62.7% in the assay with LOX IMVI melanoma and 107% in the assay on SK-MEL-28 melanoma.

Turning to `CCOC(=O)C/C(=N\Nc1cc(=O)[nH]c2ccc(OC)cc12)C(=O)OCC`, the growth with HCT-15 colon is 99.7%; with HT29 colon it was 110%; in the assay with SNB-75 CNS, 94.6%; in the assay with SNB-19 CNS, 100%; in the assay with U251 CNS, 106%; with PC-3 prostate, 89%. In addition, the growth in the assay on SK-MEL-5 melanoma is 99.7%; in the assay with UACC-62 melanoma it was 90.4%; in the assay on LOX IMVI melanoma, 96.6%; with SK-MEL-28 melanoma it was 99.6%.

As for `O=S(Nc1ccccc1)c1ccc(Cl)cc1` (stereo not given), the growth with HCT-15 colon is 109%; in the assay with HT29 colon, 102%; in the assay on SNB-75 CNS, 83.2%; in the assay on SNB-19 CNS, 96.8%; in the assay on U251 CNS, 95.1%; with PC-3 prostate, 89.8%. In addition, the growth in the assay on SK-MEL-5 melanoma is 99.8%; in the assay with UACC-62 melanoma, 90.4%; in the assay with LOX IMVI melanoma, 100%; in the assay on SK-MEL-28 melanoma it was 107%.

In the case of `CS(=O)(=O)Nc1cc(-c2ccc3ncnc(Nc4ccc(OCc5ccccn5)c(Cl)c4)c3c2)cnc1Cl`, the growth in the assay with HCT-15 colon is 25.1%; in the assay with HT29 colon, -5.91% (active); with SNB-75 CNS it was -10.8% (active); with SNB-19 CNS, 24%; in the assay on U251 CNS, -27.1% (active); in the assay with PC-3 prostate, 13.4%. Further, the growth in the assay on SK-MEL-5 melanoma was -80.8% (active); with UACC-62 melanoma, 4.79% (active); in the assay with LOX IMVI melanoma, -19.6% (active); with SK-MEL-28 melanoma, 8.34% (active).

For `Cc1[nH]n(-c2cccc(Cl)c2)c(=O)c1/C=C1\C=c2ccccc2=CC1=O`, the growth is 49.9% with HCT-15 colon; 13.5% in the assay on HT29 colon; -5.52% (active) with SNB-75 CNS; 31.4% in the assay on SNB-19 CNS; -10.7% (active) in the assay on U251 CNS; 33% in the assay on PC-3 prostate. Further, the growth in the assay on SK-MEL-5 melanoma is -82.5% (active); in the assay with UACC-62 melanoma, 82.7%; in the assay with LOX IMVI melanoma it was -79.4% (active); with SK-MEL-28 melanoma, 51.1%.

The values above are taken from PubChem BioAssay (NCI).
